PAFAH1B2 inh – inhibitors of human PAFAH1B2; hit rate 1.2% among 340,000; inhibition, % at 3.39 µM; AID 492953; P68402; recombinant PAFAH1B2, FP-rhodamine activity probe, fluorescence polarization;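 active = inhibition above the mean of all tested compounds plus 3 SD, cut at about 24% in these data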;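 also: 0% = enzyme with DMSO and 100% = wells lacking PAFAH1B2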
PME-1 primary – blocks human protein phosphatase methylesterase 1. Q9Y570. recombinant PME-1, FP-Rh probe fluorescence polarization. inhibition, % at 5.9 µM. hit rate 0.53% among 320,000. AID 2130;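 active = inhibition above the campaign mean of all compounds plus 3 SD, cut at about 26% in these data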;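 also: competitive labeling of PME-1 active site by serine hydrolase directed probe; 0% = PME-1 with DMSO and 100% = wells lacking PME-1 enzyme; inhibitors block probe labeling so polarization falls and inhibition rises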
Target sequence (Q9Y570 whole entry, looked up): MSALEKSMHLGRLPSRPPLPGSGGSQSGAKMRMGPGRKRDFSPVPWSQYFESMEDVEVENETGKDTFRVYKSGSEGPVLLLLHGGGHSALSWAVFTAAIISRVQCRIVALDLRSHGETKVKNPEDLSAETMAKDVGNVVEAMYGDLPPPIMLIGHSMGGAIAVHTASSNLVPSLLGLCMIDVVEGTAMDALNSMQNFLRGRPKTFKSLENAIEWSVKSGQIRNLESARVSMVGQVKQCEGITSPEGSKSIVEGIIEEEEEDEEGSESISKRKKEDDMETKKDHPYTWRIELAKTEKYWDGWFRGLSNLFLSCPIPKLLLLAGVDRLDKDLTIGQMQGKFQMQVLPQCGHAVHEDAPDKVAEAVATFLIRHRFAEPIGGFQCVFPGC
Fam108B counter – Fam108B inhibition, counter-screen for RBBP9 inhibitors | hit rate 0.33% among 300,000 | recombinant Fam108B, FP-Rh probe fluorescence polarization | AID 1947 | inhibition, % at 9.51 µM;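 active = inhibition above the screen mean inhibition plus 3 SD, computed separately per campaign, cut at about 18% in these data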;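 also: inhibitors lower polarization as less probe binds the enzyme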
PAFAH2 inh – PAFAH2 (human) inhibition | hit rate 0.99% among 340,000 | Q99487 | inhibition, % at 3.39 µM | recombinant PAFAH2, FP-rhodamine activity probe, fluorescence polarization;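 active = inhibition above the mean over all tested compounds plus 3 SD, cut at about 30% in these data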;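 also: inhibitors block probe labeling of enzyme so polarization drops; 0% = enzyme with DMSO and 100% = wells lacking PAFAH2 protein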
PAFAH1B3 FP inh – blocks human PAF acetylhydrolase 1B catalytic subunit 3 | recombinant PAFAH1B3, FP-rhodamine probe, fluorescence polarization | inhibition, % at 3.39 µM | hit rate 0.28% among 340,000;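 active = inhibition above the screen-wide average of all tested compounds plus 3 SD, cut at about 25% in these data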;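 also: 0% = enzyme with DMSO only and 100% = wells lacking PAFAH1B3 protein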
Target sequence (Q15102 whole entry, looked up): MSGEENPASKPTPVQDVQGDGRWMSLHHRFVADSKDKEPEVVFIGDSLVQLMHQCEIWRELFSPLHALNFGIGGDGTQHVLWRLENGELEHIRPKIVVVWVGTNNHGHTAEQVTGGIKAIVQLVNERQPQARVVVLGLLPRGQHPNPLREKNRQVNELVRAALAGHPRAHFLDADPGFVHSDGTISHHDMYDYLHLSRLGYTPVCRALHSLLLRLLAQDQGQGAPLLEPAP
pPAFAH FP inh – inhibitors of human plasma PAF acetylhydrolase (pPAFAH); Q13093; recombinant pPAFAH, FP-rhodamine probe fluorescence polarization; inhibition, % at 3.39 µM; hit rate 1.5% among 330,000; AID 463082;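 active = inhibition above the mean inhibition across the screen plus 3 SD, cut at about 25% in these data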;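 also: inhibitors block binding of the rhodamine activity-based probe so polarization drops; 0% = enzyme with DMSO and 100% = wells lacking pPAFAH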
* hit, by the source's call; . = no result given. This is a sample that favours compounds with a hit; in the whole collection about 2.9% have one here.

SMILES	PAFAH1B2 inh	PME-1 primary	Fam108B counter	PAFAH2 inh	PAFAH1B3 FP inh	pPAFAH FP inh
COc1ccc(NS(=O)(=O)c2ccc(NS(=O)(=O)c3ccc(C)cc3)cc2)nn1	24*	-3	10	6	11	10
O=C(Nc1cccc(Br)c1)c1ccc2c(c1)SC1=NS(=O)(=O)CCN12	0	-4	.	2	-6	1
NNc1nc2c(F)cc(F)cc2s1	2	7	3	6	8	14
Cc1ccc(Oc2ccc(S(=O)(=O)Nc3ccc(C(=O)O)cc3)cc2)cc1	7	-2	.	-3	0	29*
CCOC(=O)CCc1c(C)nc(SCCCn2c(=O)[nH]c3ccccc32)c(C#N)c1C	-5	26*	-4	2	10	-6
CCOC(=O)CSc1nnc(Cc2ccccc2)n1-c1ccc(C)cc1	7	-7	4	8	1	32*
[O-][n+]1onc2c1CCc1c-2nc(-c2ccccc2)n1OCc1ccccc1	2	0	0	6	4	0
COc1ccc(-c2ccc3c(N)c(C(=O)c4ccc(OC)c(OC)c4)sc3n2)cc1	0	-6	-2	4	1	5
CC(C)c1ccc(C(C)NCCS(=O)(=O)c2ccc(Cl)cc2)cc1 (stereo not given)	34*	-7	3	5	6	1
CCc1nc(SCC(=O)Nc2ccc(Br)cn2)n[nH]1	1	6	4	2	3	1
Cc1cccc(N=[N+]([O-])c2cccc(C)n2)n1	1	.	.	-1	2	4
COC(=O)Cc1c(C)c2ccc(OCC(=O)N3CCC(C)CC3)c(C)c2oc1=O	4	6	3	5	1	10
NC(=O)C1Cc2ccccc2CN1S(=O)(=O)c1ccc(Cl)s1 (stereo not given)	11	-3	2	-5	5	4
O=C(CC1CC2CCC1C2)OCC(=O)c1c[nH]c2ccccc12 (stereo not given)	-2	-5	-1	-5	-4	4
CCC(=O)OCC(=O)Nc1cc(C)c(C)cc1[N+](=O)[O-]	9	2	-2	15	0	1
Cc1ccccc1-n1c(C)cc(/C=C(\C#N)C(=O)NCC2CCCO2)c1C (stereo not given)	1	-6	-2	0	-1	26*
O=C(NCC(c1ccco1)N1CCCC1)c1ccc(S(=O)(=O)Nc2ccc(F)cc2)cc1 (stereo not given)	4	-4	.	2	8	29*
C[C@H](CO)N1C[C@H](C)[C@@H](CN(C)C(=O)Nc2ccc(C(F)(F)F)cc2)Oc2c(NC(=O)Nc3ccc(C(F)(F)F)cc3)cccc2C1=O	51*	.	.	-51	-41	-15
Oc1ccc(/C=C/c2ccc3ccccc3n2)cc1	6	28*	6	3	-1	-2
COc1ccc(Nc2nc(-c3ccc4c(c3)NC(=O)CO4)cs2)cc1	-2	17	8	3	6	30*
O=C(NC1CCCC1)c1n[nH]c2ccccc12	12	-2	-4	9	0	24
Cc1ccc(S(=O)(=O)N2[C@@H](c3ccc(Cl)cc3)C(C(=O)O)=C[C@H]2C(C)(C)C)cc1	51*	.	.	-2	3	1
CNC(=O)c1ccc(-c2sc3nc(N4CCOCC4)c4c(c3c2N)CCCC4)o1	1	-3	13	-2	3	27*
CN(C)C(=O)CSc1n[nH]c(=O)n1CCc1ccccc1	2	-3	1	-2	1	0
Cc1ccccc1Sc1ccc(N)cn1	.	-1	-1	.	.	3
SMILES	PAFAH1B2 inh	PME-1 primary	Fam108B counter	PAFAH2 inh	PAFAH1B3 FP inh	pPAFAH FP inh
O=C1CC2(CCN(C(=O)c3cccc([N+](=O)[O-])c3)CC2)Oc2ccccc21	6	6	-3	-7	9	3
Cc1ccc(S(=O)(=O)c2c(N)n(CCCO)c3nc4ccccc4nc23)cc1	10	10	3	9	23	-1
COC(=O)c1ccc(NC(=O)Nc2ccccc2F)cc1	-1	-15	-3	-5	4	-5
CC1CN(C(=O)c2cc3cc(F)ccc3[nH]2)CC(C)O1 (stereo not given)	2	.	.	-3	-1	.
N#Cc1c(-c2ccccc2Cl)noc1/C=C/Nc1ccc(C(=O)O)cc1	6	4	6	19	11	5
CCOc1ccc(/C=N/NC(=O)Cc2cccs2)cc1	.	-1	0	.	.	6
C=CCOc1c(Br)cc(/C=C2\SC(=Nc3ccccc3)NC2=O)cc1OC	-5	.	.	-6	8	.
O=S(=O)(/N=C(/NS(=O)(=O)c1ccccc1)c1ccccc1)c1ccccc1	28*	2	-1	1	4	1
O=C(c1cc(-c2ccco2)on1)N1CCCc2ccccc21	2	-4	-1	6	-1	25*
O=c1oc(-c2ccc(O)c(O)c2)cc2cccc(O)c12	-1	.	.	17	2	25*
O=C(COc1ccc(Cl)cc1)NC1=NN(c2ccccc2)C(=O)C1	68*	7	6	0	5	6
Cc1ccccc1OCC(=O)NC(=S)Nc1cccc2cc(O)ccc12	6	28*	-1	-12	4	10
CC(C)=C(NC(=O)c1ccccc1)C(=O)NCc1ccccc1	6	2	0	2	10	-1
O=c1[nH]n2c(=O)c3c([nH]c2c1N=Nc1cccc(Cl)c1)CCCC3	34*	58*	9	30*	14	31*
CCC(C)N(C(=O)Cn1nnc(-c2ccc(F)cc2)n1)C1CCS(=O)(=O)C1 (stereo not given)	2	7	1	-4	9	-1
CSc1ccc(CN2CCCN(C)CC2)cc1	4	1	5	-4	12	-2
CN(C)c1nc(OCCNC(=O)Nc2ccc(Cl)cc2)nc(N(C)C)n1	4	-4	-3	-2	7	25*
O=C(O)c1sccc1SCc1ccc(Cl)cc1Cl	30*	-2	-4	4	5	6
O=C(COc1ccccc1F)Nc1nnc(C2CCCC2)s1	0	1	0	11	1	3
COc1ccccc1-n1c(SCC(=O)N2CCOCC2)nc(O)cc1=O	-4	3	0	0	7	34*
COc1ccccc1/C=C/C=C1N=C(/C=C/c2ccc(Cl)cc2)OC/1=O	-16	-6	-17	-9	-22	30*
COC(=O)C1CCN(C(=O)C2CC(=O)N(c3ccc(C)c(Cl)c3)C2)CC1 (stereo not given)	2	.	.	0	3	.

High-throughput results as filed in PubChem.
